Data on 27 molecules can be found in PubChem BioAssay (EPA / NIEHS).

Calls of active or inactive are those of the source. Rule for the calls: active = hit-call score of the fitted dose curve at least 0.9, where 1 is the maximum; inactive = score below 0.9.

Assay [1] in a line: ATG_CRE_CIS: Attagene CIS-FACTORIAL HepG2 Assay for human cAMP Responsive Element (CRE) binding protein 3 (AID 2282926). Particulars: HepG2 CRE cis-reporter, Attagene multiplexed mRNA; actives raise or lower the signal. Put shortly: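 Capillary electrophoresis of 6-FAM-labelled, HpaI-digested PCR products quantified reporter transcripts. These came from HepG2 transiently transfected with cis-element reporters and exposed to test chemicals for 24 hours, with DMSO defining baseline activity.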

Assay [2] deals with CCAAT/enhancer-binding protein beta (Homo sapiens) (UniProt P17676). The assay can be described thus: ATG_C_EBP_CIS: Attagene CIS-FACTORIAL HepG2 Assay for human CCAAT/Enhancer Binding Protein (C/EBP) beta (AID 2282927). Particulars: HepG2 Attagene cis-factorial transcription factor reporter; actives raise or lower the signal. Put shortly:
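Transiently transfected HepG2 (MRTU library, endogenous TF-driven promoters); 24 h dosing; total RNA → oligo(dT) RT → PCR → 6-FAM primer extension → HpaI digest → CE; fit bidirectionally vs DMSO.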

Assay [3] is described as follows: ATG_CMV_CIS: Attagene CIS-FACTORIAL HepG2 Assay for human CMV (Internal Marker) (AID 2282928).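 Note: endpoint acts as a background internal control marker rather than a target.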 Particulars: HepG2 CMV promoter reporter, transcription factor profiling; actives raise or lower the signal. Put shortly: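 Fluorescence intensity of RT-PCR-derived reporter fragments, resolved by capillary electrophoresis, gives the signal. HepG2 liver cells bearing transfected cis-element reporters were treated 24 h; activity in either direction was fit relative to DMSO-treated controls.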

A short description of assay [4]: ATG_DR4_LXR_CIS: Attagene CIS-FACTORIAL HepG2 Assay for human Liver X Receptor (LXR), DR4 submotif (AID 2282929). Particulars: HepG2 Attagene DR4 cis-reporter, mRNA transcription; actives raise or lower the signal. Put shortly: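 Measures endogenous transcription factor activity via a DR4-driven reporter transcript in human HepG2 cells. Compounds incubated 24 h; mRNA quantified by RT-PCR and capillary electrophoresis, analysed as gain or loss of signal versus DMSO.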

The target in assay [5] is Aryl hydrocarbon receptor (Homo sapiens) (UniProt P35869). The assay can be described thus: ATG_Ahr_CIS: Attagene CIS-FACTORIAL HepG2 Assay for human Aryl Hydrocarbon Receptor (Ahr) (AID 2282930). Particulars: HepG2 AhR cis-factorial reporter transcription; actives raise or lower the signal. Put shortly: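 Read-out: reporter mRNA quantified by RT-PCR with fluorescent primer extension and capillary electrophoresis. Human HepG2 liver cells carried transfected cis-promoter reporter units and were exposed to chemical for 24 h; gain or loss fitted relative to DMSO.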
Sequence of Aryl hydrocarbon receptor (Homo sapiens) (P35869 whole entry, looked up): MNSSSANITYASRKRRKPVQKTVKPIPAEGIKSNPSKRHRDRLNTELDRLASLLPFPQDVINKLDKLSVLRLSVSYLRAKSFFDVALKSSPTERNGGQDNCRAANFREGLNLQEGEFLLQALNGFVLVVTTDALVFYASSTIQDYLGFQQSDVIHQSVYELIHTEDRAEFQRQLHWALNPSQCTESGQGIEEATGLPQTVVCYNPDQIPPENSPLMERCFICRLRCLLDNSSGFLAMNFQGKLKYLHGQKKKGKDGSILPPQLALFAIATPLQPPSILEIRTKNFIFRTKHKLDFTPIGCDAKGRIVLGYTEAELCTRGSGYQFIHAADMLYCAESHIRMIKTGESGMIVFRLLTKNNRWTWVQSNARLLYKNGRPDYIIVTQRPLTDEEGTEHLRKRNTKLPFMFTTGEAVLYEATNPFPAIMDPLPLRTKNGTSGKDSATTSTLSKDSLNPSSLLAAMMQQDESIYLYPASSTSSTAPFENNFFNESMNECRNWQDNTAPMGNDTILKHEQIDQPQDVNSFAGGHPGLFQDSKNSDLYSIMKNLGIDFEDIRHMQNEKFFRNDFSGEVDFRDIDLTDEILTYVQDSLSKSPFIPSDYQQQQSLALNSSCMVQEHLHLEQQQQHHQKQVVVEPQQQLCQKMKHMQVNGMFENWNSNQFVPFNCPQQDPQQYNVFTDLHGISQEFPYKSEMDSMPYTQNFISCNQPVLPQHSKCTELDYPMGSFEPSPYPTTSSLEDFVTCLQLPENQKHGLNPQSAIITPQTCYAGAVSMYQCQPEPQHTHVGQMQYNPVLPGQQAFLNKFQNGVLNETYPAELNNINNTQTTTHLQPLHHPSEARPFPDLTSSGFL

Assay [6] is described as follows: ATG_AP_1_CIS: Attagene CIS-FACTORIAL HepG2 Assay for human Activator Protein 1 (AP-1) (AID 2282931). Particulars: HepG2 Attagene cis-factorial AP-1 reporter mRNA; actives raise or lower the signal. Put shortly:
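Bidirectional concentration-response fitting against DMSO controls. Underlying signal: reporter mRNA from cis-promoter constructs in transiently transfected HepG2, measured after 24 h by RT-PCR and capillary electrophoresis.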

A short description of assay [7]: ATG_AP_2_CIS: Attagene CIS-FACTORIAL HepG2 Assay for human Activator Protein 2 (AP-2) (AID 2282932). Particulars: HepG2 AP-2 cis-reporter, Attagene transcription factor profiling; actives raise or lower the signal. In short, it runs like this: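 Read-out: fluorescent reporter mRNA via RT-PCR and capillary electrophoresis, 24 h post-dose in transiently transfected HepG2. Endogenous factors drive cis-promoter reporters; gain or loss of signal fitted bidirectionally against DMSO.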

Assay [8] in a line: ATG_BRE_CIS: Attagene CIS-FACTORIAL HepG2 Assay for human Bone Morphogenetic Protein (BMP) Response Element (BRE) (AID 2282933). Particulars: HepG2 BMP response element reporter, Attagene transcription factor profiling; actives raise or lower the signal. In short, it runs like this: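 Endogenous transcription factor activity at a BMP response element was monitored in transfected HepG2 cells 24 h after dosing. Fluorescent RT-PCR products were resolved by capillary electrophoresis, and activity was fitted in both directions versus DMSO.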

Assay [9] has as its target Transcription factor E2F1 (Homo sapiens) (UniProt Q01094). The assay can be described thus: ATG_E2F_CIS: Attagene CIS-FACTORIAL HepG2 Assay for human E2F Transcription Factor 1 (AID 2282935). Particulars: HepG2 Attagene cis-reporter, E2F reporter RNA transcripts; actives raise or lower the signal. In short, it runs like this: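 Transient MRTU transfection of HepG2; 24 h compound exposure; RNA → oligo(dT) RT → PCR → FAM label → HpaI cut → CE fluorescence. Gain/loss of signal fit against DMSO.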

Sequence of Transcription factor E2F1 (Homo sapiens) (Q01094 whole entry, looked up): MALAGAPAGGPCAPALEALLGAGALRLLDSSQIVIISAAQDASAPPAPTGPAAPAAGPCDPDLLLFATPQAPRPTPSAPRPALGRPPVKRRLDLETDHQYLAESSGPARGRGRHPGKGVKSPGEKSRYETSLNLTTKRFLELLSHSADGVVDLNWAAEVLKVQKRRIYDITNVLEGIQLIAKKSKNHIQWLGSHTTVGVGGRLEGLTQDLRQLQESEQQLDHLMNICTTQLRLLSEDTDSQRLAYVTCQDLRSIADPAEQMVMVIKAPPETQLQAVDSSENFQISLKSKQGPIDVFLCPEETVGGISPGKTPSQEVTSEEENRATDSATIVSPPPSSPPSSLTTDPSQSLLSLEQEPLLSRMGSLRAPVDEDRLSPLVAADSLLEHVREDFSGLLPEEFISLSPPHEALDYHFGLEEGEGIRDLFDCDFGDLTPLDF
Sequence of CCAAT/enhancer-binding protein beta (Homo sapiens) (P17676 whole entry, looked up): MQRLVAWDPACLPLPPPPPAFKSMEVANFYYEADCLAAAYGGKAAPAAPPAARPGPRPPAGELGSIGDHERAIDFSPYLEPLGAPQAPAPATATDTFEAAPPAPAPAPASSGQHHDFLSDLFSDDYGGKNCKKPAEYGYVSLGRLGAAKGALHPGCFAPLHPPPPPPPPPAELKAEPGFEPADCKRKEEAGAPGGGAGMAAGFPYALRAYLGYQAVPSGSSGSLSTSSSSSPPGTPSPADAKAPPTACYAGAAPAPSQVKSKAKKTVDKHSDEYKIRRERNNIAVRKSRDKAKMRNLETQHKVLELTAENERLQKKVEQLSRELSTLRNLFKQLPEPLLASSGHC

`CC(CCO)CCc1ccccc1` (stereo not drawn): the molecule was called inactive in [1], in [2], in assay [3], in [4], in assay [5] and in assay [6]. For the same molecule, the molecule was classed as inactive in assay [7], in assay [8] and in [9].

For `O=[N+]([O-])c1ccc(C=Cc2ccc([N+](=O)[O-])cc2S(=O)(=O)O)c(S(=O)(=O)O)c1`, the outcome in assay [1], in assay [2], in assay [3], in [4], in assay [5] and in assay [6] was inactive. In addition, the call in [7], in assay [8] and in assay [9] was inactive.

Regarding `CNC(=O)Oc1ccc2c(c1)[C@]1(C)CCN(C)[C@@H]1N2C`, the result in assay [1], in assay [2], in [3], in [4], in assay [5] and in assay [6] was inactive. For the same molecule, the molecule was called inactive in [7], in [8] and in assay [9].

Take `O=S(=O)(O)NC1CCCCC1`: the molecule was classed as inactive in assay [1], in assay [2], in [3], in assay [4], in assay [5] and in [6]. Also, the outcome in assay [7], in assay [8] and in [9] was inactive.

As to `CC(C)=CCCC(C)CC=O` (stereo not drawn), the outcome in [1], in assay [2], in assay [3], in assay [4], in [5] and in assay [6] was inactive. The molecule was classed as inactive in [7], in assay [8] and in assay [9].

Consider `O=c1cc(-c2ccccc2)oc2cc(O)cc(O)c12`, for which the molecule was classed as inactive in assay [1], in [2], in assay [6], in assay [7], in [8] and in assay [9]. The AC50 in assay [3] was 3.31 µM (active); in [4] it was 7.76 µM (active); in assay [5], 5.85 µM (active).

As to `CC1CC(OC(=O)c2ccccc2O)CC(C)(C)C1` (stereo not drawn), the molecule was called inactive in assay [1], in [2], in assay [4], in [5], in assay [7] and in assay [8]. The molecule was classed as inactive in assay [9]. For the same molecule, the AC50 in assay [3] is 100 µM (active); in assay [6], 69.4 µM (active).

Take `N#Cc1nc(Cl)c(Cl)c(Cl)c1Cl`: the result in assay [1], in assay [5] and in assay [9] was inactive. In addition, the concentration at half-maximal activity (AC50) is 6.82 µM (active) in [2]; 7.02 µM (active) in assay [3]; 3.14 µM (active) in assay [4]; 6.02 µM (active) in [6]; 4.74 µM (active) in [7]; 5.89 µM (active) in assay [8].

`C=COCCOCCOCCOC=C`: the outcome in assay [1], in [2], in assay [3], in assay [4], in assay [5] and in assay [6] was inactive. The call in assay [7], in assay [8] and in [9] was inactive.

With `Cc1ncc([N+](=O)[O-])n1C`, the molecule was called inactive in [1], in assay [2], in [3], in [4], in assay [5] and in assay [6]. Further, the molecule was called inactive in [7], in assay [8] and in assay [9].

Consider `O=C1NC(=O)c2ccccc21`, for which the call in assay [1], in [2], in assay [3], in [4], in assay [5] and in assay [6] was inactive. Moreover, the result in [7], in assay [8] and in assay [9] was inactive.

For the molecule `Cc1cccc(C)c1C`, the outcome in [1], in [2], in assay [3], in assay [4], in assay [5] and in assay [6] was inactive. In addition, the call in [7], in [8] and in [9] was inactive.

`CC(C)C1CCC(O)CC1` (stereo not drawn): the call in assay [1], in assay [2], in assay [3], in [4], in assay [5] and in [6] was inactive. The molecule was called inactive in assay [7], in [8] and in [9].

With `Cc1ccc2ccccc2n1`, the result in assay [1], in assay [2], in assay [3], in assay [4], in assay [6] and in [7] was inactive. Further, the molecule was classed as inactive in [8] and in assay [9]. In assay [5], the AC50 is 18.3 µM (active).

As for `C=C(C)C(=O)OCCOC(=O)CC(C)=O`, the molecule was classed as inactive in assay [1], in [2], in assay [3], in assay [4], in assay [5] and in assay [6]. Also, the molecule was classed as inactive in assay [7], in assay [8] and in [9].

Take `O=C(O)CCSCCC(=O)O`: the molecule was called inactive in assay [1], in assay [2], in assay [3], in [4], in assay [5] and in assay [6]. For the same molecule, the molecule was classed as inactive in assay [7], in assay [8] and in assay [9].

Regarding `CNCCO`, the molecule was called inactive in [1], in [2], in [3], in assay [4], in assay [5] and in assay [6]. Moreover, the molecule was classed as inactive in assay [7], in assay [8] and in [9].

For `CC(=O)Nc1ccccc1O`, the molecule was classed as inactive in assay [1], in assay [2], in assay [3], in [4], in assay [6] and in assay [7]. Moreover, the result in [8] and in assay [9] was inactive. Also, the AC50 in [5] is 20.7 µM (active).

For the molecule `CC(C)CCCCCCCOC(=O)c1ccc(C(=O)OCCCCCCCC(C)C)c(C(=O)OCCCCCCCC(C)C)c1`, the molecule was classed as inactive in assay [1], in assay [2], in assay [3], in assay [4], in [5] and in assay [6]. Moreover, the result in assay [7], in assay [8] and in assay [9] was inactive.

Regarding `C=C[Si](OCC)(OCC)OCC`, the molecule was classed as inactive in [1], in assay [2], in assay [3], in assay [4], in assay [5] and in assay [6]. The molecule was classed as inactive in assay [7], in [8] and in assay [9].

Consider `O=CCCc1ccccc1`, for which the molecule was called inactive in assay [1], in [2], in assay [3], in assay [4], in assay [5] and in assay [6]. Besides, the molecule was classed as inactive in assay [7], in [8] and in assay [9].

In the case of `Cc1ccc(C(C)C)cc1O`, the call in assay [1], in assay [2], in assay [3], in assay [4], in [5] and in assay [6] was inactive. The molecule was called inactive in assay [7], in assay [8] and in assay [9].

Turning to `O=C[C@@H](O)[C@H](O)[C@H](O)CO`, the result in [1], in assay [2], in [3], in [4], in assay [5] and in assay [6] was inactive. The call in assay [7], in assay [8] and in assay [9] was inactive.

On to `BrC1CCC(Br)C(Br)CCC(Br)C(Br)CCC1Br` (stereo not drawn), for which the outcome in assay [1], in assay [2], in [4], in assay [5], in assay [7] and in assay [8] was inactive. Moreover, the outcome in [9] was inactive. The half-maximal activity concentration (AC50) in assay [3] was 23.9 µM (active); in assay [6], 36.2 µM (active).

On to `CC(O)C(C)O` (stereo not drawn), for which the molecule was classed as inactive in [1], in [2], in assay [3], in assay [4], in assay [5] and in [6]. In addition, the call in [7], in assay [8] and in [9] was inactive.

For the molecule `C=CC(=O)OCC(O)COc1ccccc1` (stereo not drawn), the call in assay [1], in assay [2], in assay [3], in [5], in [6] and in assay [9] was inactive. The AC50 in assay [4] was 32 µM (active); in [7], 26.8 µM (active); in assay [8], 82.8 µM (active).

On to `CCCCCCCCCCN`, for which the result in assay [1], in assay [2], in assay [3], in assay [4], in assay [5] and in assay [6] was inactive. Moreover, the result in [7], in assay [8] and in assay [9] was inactive.

What is called AC50 is the concentration giving half of the maximal activity seen.
